Reference: the supplement of paper PMC8047044
Structures can show the parent of a compound that is named as a salt.

What was measured:
Neuro-2a [1] = assay: neurite formation score, plate-normalized to DMSO control mean 5.04 (score (0-8 scale)); higher = more or longer neurites; conditions: 1 µM
Description: (§1)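 Neuro-2a mouse neuroblastoma cells in PLL-coated 96-well plates were pre-treated for 1 h in DMEM(+) with each kinase inhibitor at 1 µM, then switched to serum-free DMEM(-) with inhibitor to induce neurite outgrowth and fixed about 2-3 h later. Three blinded observers scored neurite formation from 0 (no neurites) to 8 (long neurites on almost all cells).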

Neuro-2a [2] = assay: as above; conditions: 0.1 µM
Description: as §1, with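 “at 0.1” for “at 1”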

Row | Structure (SMILES) | neurite formation score (Neuro-2a [1]) | neurite formation score (Neuro-2a [2])
1 | CC(C)c1cnn2c(NCc3ccccc3)cc(NCCCCCCN)nc12 | 4.57 | 4.88
2 | C=CC(=O)Nc1cccc(Oc2nc(Nc3ccc(N4CCN(C)CC4)cc3)ncc2Cl)c1 | 5.96 | 4.25
3 | CN1CCN(S(=O)(=O)c2ccc(-c3cnc(N)c(C(=O)Nc4cccnc4)n3)cc2)CC1 | 2.88 | 4.75
4 | COc1ccc2c(OCc3nnc4ccc(-c5ccccc5)nn34)ccnc2c1 | 4.54 | 5.75
5 | COc1cc(-c2cc(-c3ccc(N4CCNCC4)cc3)cnc2C)cc(OC)c1OC | 4.47 | 5.09
6 | CCS(=O)(=O)N1CCN(c2ccc(Nc3ncc(C(N)=O)c(NC4CC4)n3)cc2)CC1 | 4.54 | 5.08
7 | CNC(=O)c1cccc(-c2ccc3c(N4CCOC[C@@H]4C)nc(N4CCOC[C@@H]4C)nc3n2)c1 | 4.29 | 4.58
8 | CC(C)N(CCC(=O)c1ccc2ccccc2c1)Cc1ccccc1 | 5.02 | 4.92
9 | COc1ccc(CNC(=O)Nc2ncc([N+](=O)[O-])s2)cc1 | 4.91 | 4.71
10 | N=C(N)NC(=N)NCCc1ccccc1 [Phenformin HCl] | 4.8 | 4.76
11 | CNc1nc(Nc2ccc(C(=O)N3CCOCC3)cc2OC)ncc1Cl | 4.96 | 4.58
12 | O=C(NCc1cccc(O)c1)Nc1nc(-c2ccncc2)cs1 | 5.02 | 5.25
13 | CC(C)Oc1ccc(-c2cnc3c(-c4ccnc5ccccc45)cnn3c2)cc1 | 4.88 | 4.08
14 | Nc1cc(C(F)(F)F)c(-c2cc(N3CCOCC3)nc(N3CCOCC3)n2)cn1 | 5.24 | 2.71
15 | O=C(O)CCC(=O)Nc1ccc(Br)cn1 [Bikinin] | 4.54 | 1.42
